Only some compounds are listed: those with a hit (about 4.5% of all), similar ones and a draw of the others.
EBNA-1 inhibitor: EBNA-1 DNA-binding inhibitors, primary screen, biochemical, fluorescence polarization; actives 0.34% (n = 300,000); inhibition, % at 14.8 µM; in the data active = inhibition above about 28%
dFosB act: activators of delta FosB homodimer, primary screen, biochemical, fluorescence polarization, TAMRA-CDK5 oligo, single point; activation, % at 25 µM; purified delta FosB; percent of positive-control signal above neutral wells; actives 0.99% (n = 340,000); Protein FosB (Mus musculus), P13346;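 active = mean activation above about 17%, with every replicate also reaching it, limit read from the data, passing the limit was not always enough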
TPT1 inhibitor: Candida albicans TPT1 enzyme inhibitors, primary screen, biochemical, fluorescence polarization; recombinant caTPT1, FP RNA substrate dephosphorylation; inhibition, % at 5 µM; actives 0.81% (n = 300,000);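 active = inhibition above the mean of all tested compounds plus 3 SD, set per screening campaign, cut at about 24% in these data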;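 note: plate controls were DMSO alone for no effect and ferristatin control at 100 nM for full effect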
ZTA DNA inh: counter-screen for EBNA-1 inhibitors: inhibitors of Epstein-Barr virus ZTA; P03206; ZTA-DNA binding, fluorescence polarization; inhibition, % at 11 µM; actives 0.15% (n = 320,000); AID 2234; in the data active = inhibition above about 33%
NR3A LBD binder: binders of NR3A ligand-binding domain, primary screen, biophysical, differential scanning fluorimetry, uHTS; Glutamate receptor ionotropic, NMDA 3A (GRIN3A) ligand-binding domain; NR3A LBD differential scanning fluorimetry, Tm shift; 0% = protein alone, 100% = glycine-bound protein; Tm shift relative to glycine control, % at 25 µM; actives 2.5% (n = 340,000);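 active = melting temperature shift of at least 10% of the positive control shift, at one fixed dose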
Rpn11 inh: Rpn11 (PSMD14) deubiquitinase inhibitors, primary screen, biochemical, fluorescence polarization, uHTS; inhibition, % at 20 µM; human 26S proteasome, Ub4-pepOG fluorescence polarization; 20S core pre-blocked with epoxomicin; actives 0.59% (n = 360,000); 26S proteasome non-ATPase regulatory subunit 14 (Homo sapiens), O00487;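 active = inhibition at 20 µM, scaled to each plate's controls, above about 33%, limit read from the data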
Rpn11 inh conf: Rpn11 (PSMD14) deubiquitinase inhibitors, confirmation, biochemical, fluorescence polarization, single concentration; inhibition, % at 20 µM; purified human 26S proteasome, Ub4-pepOG fluorescence polarization; proteasome pretreated with epoxomicin; actives 29% (n = 1,900); shares compounds with Rpn11 inh; AID 602318, 2012
MMP-2 inh: MMP-2 enzyme inhibition, confirmation, counter-screen for RPN11 inhibitor project, biochemical, fluorescence, single concentration; shares compounds with Rpn11 inh; recombinant MMP-2, FRET peptide cleavage fluorescence; inhibition, % at 20 µM; actives 4% (n = 1,900);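 note: human MMP-2 activated beforehand with APMA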
Target sequence (P08253 whole entry, looked up): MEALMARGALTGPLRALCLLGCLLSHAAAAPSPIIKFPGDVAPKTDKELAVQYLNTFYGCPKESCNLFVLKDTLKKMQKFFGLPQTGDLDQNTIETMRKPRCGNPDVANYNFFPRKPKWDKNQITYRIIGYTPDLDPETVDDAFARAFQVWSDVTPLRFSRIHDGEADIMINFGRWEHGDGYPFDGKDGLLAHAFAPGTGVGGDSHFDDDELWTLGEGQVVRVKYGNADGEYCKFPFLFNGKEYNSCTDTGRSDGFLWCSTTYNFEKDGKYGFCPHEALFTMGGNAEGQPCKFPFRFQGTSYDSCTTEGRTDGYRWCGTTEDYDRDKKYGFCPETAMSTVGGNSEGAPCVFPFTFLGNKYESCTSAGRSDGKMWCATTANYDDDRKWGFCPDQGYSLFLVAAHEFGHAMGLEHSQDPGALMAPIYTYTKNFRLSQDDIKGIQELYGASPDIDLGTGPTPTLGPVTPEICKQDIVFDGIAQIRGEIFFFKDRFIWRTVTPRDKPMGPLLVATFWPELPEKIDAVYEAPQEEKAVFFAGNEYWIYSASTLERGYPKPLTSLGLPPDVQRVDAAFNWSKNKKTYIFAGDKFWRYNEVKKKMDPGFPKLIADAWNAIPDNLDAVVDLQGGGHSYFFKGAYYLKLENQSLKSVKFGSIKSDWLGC
Thrombin FP: bovine thrombin protease inhibition, confirmation, counter-screen for Rpn11 inhibitor project, biochemical, fluorescence polarization, single concentration; shares compounds with Rpn11 inh; bovine thrombin cleavage of Ub4-pepOG; inhibition, % at 20 µM; actives 13% (n = 1,900); AID 602333, 2012;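 active = mean inhibition at least 40% at 20 µM, or signal 3 deviations below plate average, so some actives read negative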;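 note: plate controls were thrombin with DMSO for no effect and buffer wells lacking thrombin for full effect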
* = called active by the depositor; nt = no result shown. Cut-off read from the data, not from the text of the source, unless noted: active = inhibition above about 40%; inactive = the rest.

SMILES | EBNA-1 inhibitor | dFosB act | TPT1 inhibitor | ZTA DNA inh | NR3A LBD binder | Rpn11 inh | Rpn11 inh conf | MMP-2 inh | Thrombin FP
C[C@H](CO)N1C[C@H](C)[C@@H](CN(C)C(=O)Nc2ccccc2)Oc2c(NC(=O)Nc3ccccc3)cccc2C1=O | nt | -4.1 | nt | nt | -13.2 | -2.0 | nt | nt | nt
COc1cc(C(=O)OC(C)CN2C(C)CCCC2C)cc(OC)c1OC (stereo unspecified) | 4.8 | -6.7 | -1.0 | 3.5 | 0.7 | 2.1 | nt | nt | nt
Cc1sc2nc3c4ccccc4c(NCc4ccco4)nn3c(=O)c2c1C | -3.4 | -12.9 | 6.4 | 7.7 | -1.0 | 46.6* | -0.5 | -12.7 | -6.1
COc1ccccc1NS(=O)(=O)c1cc(N=N/C(C(=O)Nc2ccc(Cl)cc2)=C(/C)O)ccc1C | nt | -3.3 | nt | nt | -1.5 | 42.3* | -8.9 | -9.8 | -12.9
CC(C)c1ccc(N(CC(=O)N/N=C/c2ccc(OC3CSC3)cc2)S(=O)(=O)c2ccccc2)cc1 | -10.3 | -13.8 | -2.5 | -10.8 | -3.1 | 39.9* | -19.2 | -5.3 | -19.2
Cc1ccc(N(CC(=O)N/N=C/c2cccs2)S(C)(=O)=O)cc1 | 9.2 | -6.7 | -5.8 | -8.2 | -3.1 | 29.0* | -9.1 | -53.9 | -24.7
C=CCn1c(SCC(=O)Nc2ccc(-c3nc4ccc(C)cc4s3)cc2)nnc1-c1ccccc1 | -10.4 | -3.5 | 8.7 | 6.0 | -12.7 | 64.1* | 80.6* | -18.3 | -2.9
COc1cc(OC)cc(C(=O)N(Cc2ccco2)c2c(N)n(Cc3ccccc3)c(=O)[nH]c2=O)c1 | nt | -6.7 | nt | nt | 0.2 | -1.7 | nt | nt | nt
CCOc1cc(/C=C2/N=C(C)C(C(=O)OC)=C2O)ccc1O | 10.0 | 5.0 | 14.5 | 3.0 | 0.5 | 51.3* | 32.0 | -73.4 | 20.2
Cc1nn2c(N3CCCC3)c3c(nc2c1-c1ccccc1)CCC3 | 6.8 | nt | 3.6 | 25.9 | 1.1 | 110.4* | 27.5 | -8.8 | 5.5
CCOc1cc(/C=C2\SC(N)=NC2=O)ccc1O | -8.4 | -2.4 | 10.1 | -9.2 | -0.8 | 42.9* | 21.7 | 6.7 | 12.1
O=C(N/N=C/c1ccc2c(c1)OCO2)c1sc2cc(Cl)ccc2c1Cl | -11.6 | -4.3 | 0.8 | -9.8 | -1.3 | 104.7* | 2.7 | -31.0 | -1.2
Cc1ccc(Nc2cccccc2=O)cc1 | 5.3 | -8.8 | -2.5 | -9.3 | 0.9 | -8.9 | nt | nt | nt
O=C(NCC1CCCO1)C1CCN(C2CCN(Cc3cccs3)CC2)CC1 (stereo unspecified) | 9.7 | 10.3 | -1.5 | 15.2 | -3.2 | 10.4 | nt | nt | nt
COc1ccc(-c2nn(-c3ccccc3)cc2C(=O)N(C)CC(=O)Nc2ccccc2Br)cc1 | nt | -1.9 | nt | nt | -5.2 | 5.6 | nt | nt | nt
S=C(NNc1ccnc2cc(Cl)ccc12)Nc1ccc(Cl)cc1Cl | -8.5 | 13.0 | 9.8 | -3.4 | 14.5* | 44.4* | 14.9 | 47.9* | -40.5
O=C(COC(=O)Cc1ccsc1)NCc1ccccc1 | 5.8 | -2.6 | 1.0 | 2.1 | 0.1 | 39.3* | -3.2 | -14.9 | -18.2
O=C(NCC1CCCO1)C(c1cccs1)N(Cc1cccs1)C(=O)c1ccc(-c2ccccc2)[nH]1 (stereo unspecified) | -16.3 | -0.1 | 4.4 | -11.7 | 0.0 | 52.2* | 13.9 | 6.2 | 13.1
